Targets with a hit are over-represented here; the source holds about 7,900 in all. About 0.6% of all pairs of compound and target were hits.
Tests used:
Assay in all cases: log2 fold change, soluble protein after heating vs DMSO (PISA); higher = thermal stabilisation; K562 cells, 10 uM, 30 min; active = over 0.2 and 3.5 SD of the protein, either way, in both replicates (recomputed)
[1] = compound: CC[C@@H]1C(=O)N(C)c2cnc(Nc3ccc(C(=O)NC4CCN(C)CC4)cc3OC)nc2N1C1CCCC1
How it was run: (§1)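 K562 cells at 2×10^6 cells/mL were treated for 30 min with 10 μM compound, and aliquots were heated for 3 min over 48°C-58°C before pooling. Extraction used PBS with 0.5% NP-40 at 4°C, and soluble protein was the supernatant after 21,000xg for 90 min, measured by TMTpro 16plex LC-MS/MS with channel sums equalised. Thermal stability values, relative to control samples and from duplicates, are log2 fold changes.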

volasertib = compound: CC[C@@H]1C(=O)N(C)c2cnc(Nc3ccc(C(=O)N[C@H]4CC[C@H](N5CCN(CC6CC6)CC5)CC4)cc3OC)nc2N1C(C)C [volasertib]
How it was run: as §1

[2] = compound: CC[C@H](C)N1C=C(C2=C(C=C(C=C21)C3=CN=C(C=C3)N4CCNCC4)C(=O)NCC5=C(C=C(NC5=O)C)C)C
How it was run: as §1

epoxomicin = compound: CC[C@H](C)[C@@H](C(=O)N[C@@H]([C@@H](C)O)C(=O)N[C@@H](CC(C)C)C(=O)[C@]1(CO1)C)NC(=O)[C@H]([C@@H](C)CC)N(C)C(=O)C [epoxomicin]
How it was run: as §1

[3] = compound: CCn1c(C(=O)N(C2CC2)C2CC2)cc2c3c(ncn3C)c(Nc3cc(C)n(C)n3)nc21
How it was run: as §1

[4] = compound: CCn1cc(-c2ccnc3[nH]c(-c4cccc(CN(C)C)c4)cc23)c(-c2ccc(NC(=O)N(C)C)cc2)n1
How it was run: as §1

[5] = compound: CN(C)CC(=O)Nc1ccc2[nH]c(=O)c3ccccc3c2c1
How it was run: as §1

rosiglitazone = compound: CN(CCOC1=CC=C(C=C1)C[C@H]2C(=O)NC(=O)S2)C3=CC=CC=N3 (racemic) [rosiglitazone]
How it was run: as §1

[6] = compound: CN1C2=C(C3=C1C(=O)N(N=C3)CC4=CC(=CC=C4)N)SC(=C2)S(=O)C
How it was run: as §1

[7] = compound: CN1CCC(CNc2ccc3ncc(-c4cccc(OC(F)(F)F)c4)n3n2)CC1
How it was run: as §1

Measured: log2 fold change

MAP4 (UniProt E7EVA0)
inactive: [1] 0.079 | volasertib 0.246 | [2] 0.036 | epoxomicin -0.113 | [3] -0.004 | [4] 0.068 | [5] -0.021 | rosiglitazone -0.206 | [6] 0.131 | [7] 0.152

MAP2K1 (UniProt Q02750)
Chain of UniProt Q02750 (Q02750 whole entry, looked up): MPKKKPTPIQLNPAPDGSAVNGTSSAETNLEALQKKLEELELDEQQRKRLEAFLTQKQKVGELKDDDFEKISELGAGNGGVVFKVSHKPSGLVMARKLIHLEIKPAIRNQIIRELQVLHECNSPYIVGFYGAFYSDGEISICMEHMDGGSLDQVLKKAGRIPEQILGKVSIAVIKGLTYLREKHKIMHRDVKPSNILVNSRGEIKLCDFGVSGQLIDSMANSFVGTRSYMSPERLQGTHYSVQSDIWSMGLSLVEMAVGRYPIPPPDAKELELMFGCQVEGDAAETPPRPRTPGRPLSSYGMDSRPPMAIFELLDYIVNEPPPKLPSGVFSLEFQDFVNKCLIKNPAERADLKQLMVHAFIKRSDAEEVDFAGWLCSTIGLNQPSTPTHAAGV
inactive: [1] -0.017 | volasertib -0.058 | [2] 0.024 | epoxomicin 0.053 | [3] -0.006 | [4] -0.092 | [5] 0.032 | rosiglitazone 0.029 | [6] -0.06 | [7] -0.113

ILKAP (UniProt Q9H0C8)
Chain of UniProt Q9H0C8 (Q9H0C8 whole entry, looked up): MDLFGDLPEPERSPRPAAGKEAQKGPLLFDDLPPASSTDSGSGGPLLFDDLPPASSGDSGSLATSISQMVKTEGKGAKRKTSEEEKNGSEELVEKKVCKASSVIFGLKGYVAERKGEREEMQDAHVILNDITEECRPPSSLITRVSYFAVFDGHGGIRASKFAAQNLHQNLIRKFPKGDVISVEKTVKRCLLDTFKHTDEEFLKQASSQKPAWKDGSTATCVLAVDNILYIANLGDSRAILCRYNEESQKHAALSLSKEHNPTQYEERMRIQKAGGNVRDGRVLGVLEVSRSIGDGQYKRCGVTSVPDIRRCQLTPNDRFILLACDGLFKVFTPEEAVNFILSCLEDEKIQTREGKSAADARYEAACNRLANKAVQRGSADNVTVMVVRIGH
active: volasertib -0.343
inactive: [1] -0.135 | [2] 0.127 | epoxomicin 0.077 | [3] -0.071 | [4] -0.052 | [5] 0.086 | rosiglitazone 0.023 | [6] -0.085 | [7] -0.064

KSR1 (UniProt Q8IVT5)
active: [7] -0.878
inactive: [1] -0.11 | volasertib -0.182 | [2] 0.179 | epoxomicin 0.047 | [3] 0.002 | [4] 0.178 | [5] 0.009 | rosiglitazone 0.058 | [6] -0.05

KIF21A isoform 4 (UniProt Q7Z4S6)
inactive: [1] 0.073 | volasertib -0.019 | [2] 0.038 | epoxomicin 0.066 | [3] -0.037 | [4] -0.121 | [5] 0.013 | rosiglitazone 0.033 | [6] 0.054 | [7] 0.076

MAPKAPK2 (UniProt P49137)
inactive: [1] -0.058 | volasertib -0.059 | [2] 0.026 | epoxomicin 0.049 | [3] 0.022 | [4] -0.002 | [5] 0.032 | rosiglitazone 0.023 | [6] -0.007 | [7] -0.018

IGF2R (UniProt P11717)
active: [1] -1.09 | volasertib -0.875 | [7] -0.607
inactive: [2] -0.033 | epoxomicin 0.002 | [3] 0.018 | [4] -0.013 | [5] -0.023 | rosiglitazone -0.024 | [6] -0.013

KLC2 (UniProt Q9H0B6)
inactive: [1] -0.03 | volasertib -0.059 | [2] 0.038 | epoxomicin 0.015 | [3] -0.046 | [4] 0.02 | [5] -0.003 | rosiglitazone 0.057 | [6] -0.013 | [7] -0.131

KDM3B (UniProt Q7LBC6)
inactive: [1] -0.164 | [2] 0.06 | epoxomicin 0.061 | [3] -0.024 | [4] 0.001 | [5] 0.043 | rosiglitazone 0.048 | [6] -0.049 | [7] -0.071
active: volasertib -0.349

KPNA6 (UniProt O60684)
inactive: [1] -0.225 | [2] 0.04 | epoxomicin 0.021 | [3] -0.098 | [4] 0.043 | [5] 0.063 | rosiglitazone 0.062 | [6] 0.227 | [7] -0.184
active: volasertib -0.699

MED1 (UniProt Q15648)
inactive: [1] 0.073 | volasertib 0.077 | [2] 0.076 | epoxomicin -0.051 | [3] -0.001 | [4] -0.04 | [5] -0.054 | rosiglitazone 0.001 | [6] 0.024 | [7] -0.025

INPP5B (UniProt P32019)
inactive: [1] 0.021 | volasertib -0.04 | [2] 0.002 | epoxomicin 0.007 | [3] -0.029 | [4] 0.031 | [5] 0.057 | rosiglitazone 0.012 | [6] 0.12 | [7] 0.003

LRBA (UniProt P50851)
inactive: [1] -0.05 | [2] 0.034 | epoxomicin 0.017 | [3] 0 | [4] -0.074 | [5] 0.008 | rosiglitazone 0.048 | [6] -0.057 | [7] -0.139
active: volasertib -0.221

LNPEP (UniProt Q9UIQ6)
Chain of UniProt Q9UIQ6 (Q9UIQ6 whole entry, looked up): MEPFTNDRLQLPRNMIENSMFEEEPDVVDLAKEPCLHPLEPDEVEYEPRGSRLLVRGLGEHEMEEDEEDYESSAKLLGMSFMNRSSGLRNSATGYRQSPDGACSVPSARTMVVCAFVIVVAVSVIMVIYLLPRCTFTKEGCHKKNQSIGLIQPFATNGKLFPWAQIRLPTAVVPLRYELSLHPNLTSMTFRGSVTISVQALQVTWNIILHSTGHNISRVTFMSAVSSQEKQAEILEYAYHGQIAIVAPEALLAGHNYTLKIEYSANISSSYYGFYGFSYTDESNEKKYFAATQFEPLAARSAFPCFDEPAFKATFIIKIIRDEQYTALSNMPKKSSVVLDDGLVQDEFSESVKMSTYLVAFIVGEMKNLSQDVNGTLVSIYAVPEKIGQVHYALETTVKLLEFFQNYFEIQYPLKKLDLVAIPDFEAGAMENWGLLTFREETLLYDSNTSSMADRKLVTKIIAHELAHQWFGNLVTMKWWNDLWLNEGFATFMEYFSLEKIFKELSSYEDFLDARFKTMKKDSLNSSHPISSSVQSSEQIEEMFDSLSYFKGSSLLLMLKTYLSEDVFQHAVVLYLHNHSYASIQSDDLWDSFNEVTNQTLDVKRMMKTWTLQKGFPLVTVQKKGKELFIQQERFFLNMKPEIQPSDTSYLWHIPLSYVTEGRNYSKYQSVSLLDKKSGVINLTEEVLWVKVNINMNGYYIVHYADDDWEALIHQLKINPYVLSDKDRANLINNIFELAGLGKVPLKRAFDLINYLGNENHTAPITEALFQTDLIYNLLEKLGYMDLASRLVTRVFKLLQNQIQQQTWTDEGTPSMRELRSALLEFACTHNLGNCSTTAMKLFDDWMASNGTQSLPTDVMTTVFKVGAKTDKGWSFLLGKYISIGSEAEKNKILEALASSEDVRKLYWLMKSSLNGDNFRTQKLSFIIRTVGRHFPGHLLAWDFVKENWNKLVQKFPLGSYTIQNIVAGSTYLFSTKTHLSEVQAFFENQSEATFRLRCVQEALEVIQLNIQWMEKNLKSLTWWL
inactive: [1] 0.004 | volasertib -0.182 | [2] -0.016 | epoxomicin 0.014 | [3] 0.016 | [4] -0.02 | [5] 0.012 | rosiglitazone 0.016 | [6] -0.025 | [7] 0.024

LARP4 isoform 4 (UniProt Q71RC2)
inactive: [1] -0.016 | volasertib -0.351 | [2] 0.117 | epoxomicin -0.107 | [3] 0.005 | [4] 0.07 | [5] 0.009 | rosiglitazone 0.018 | [6] 0.137 | [7] -0.252

MICU1 isoform 3 (UniProt Q9BPX6)
Chain of UniProt Q9BPX6 (Q9BPX6 whole entry, looked up): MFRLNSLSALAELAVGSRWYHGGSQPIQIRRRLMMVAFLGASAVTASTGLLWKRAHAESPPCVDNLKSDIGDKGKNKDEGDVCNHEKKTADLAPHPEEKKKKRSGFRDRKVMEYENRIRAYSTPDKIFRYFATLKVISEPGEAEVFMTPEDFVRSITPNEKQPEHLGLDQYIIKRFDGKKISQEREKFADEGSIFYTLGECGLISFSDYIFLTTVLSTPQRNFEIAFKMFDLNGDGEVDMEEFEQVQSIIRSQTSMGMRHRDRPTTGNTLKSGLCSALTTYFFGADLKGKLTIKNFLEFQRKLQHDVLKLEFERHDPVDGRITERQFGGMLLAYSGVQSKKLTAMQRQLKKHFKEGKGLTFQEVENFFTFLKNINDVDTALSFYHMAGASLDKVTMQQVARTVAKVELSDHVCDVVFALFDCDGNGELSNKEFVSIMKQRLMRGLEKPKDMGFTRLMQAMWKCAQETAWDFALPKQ
active: [7] -0.369
inactive: [1] -0.113 | volasertib -0.281 | [2] 0.031 | epoxomicin 0.026 | [3] -0.009 | [4] 0.008 | [5] 0.006 | rosiglitazone -0.01 | [6] 0.077

KIF3A (UniProt Q9Y496)
inactive: [1] 0.036 | volasertib -0.039 | [2] -0.187 | epoxomicin 0.068 | [3] -0.004 | [4] -0.093 | [5] 0.032 | rosiglitazone 0.174 | [6] -0.023 | [7] -0.162

LDLR (UniProt P01130)
Chain of UniProt P01130 (P01130 whole entry, looked up): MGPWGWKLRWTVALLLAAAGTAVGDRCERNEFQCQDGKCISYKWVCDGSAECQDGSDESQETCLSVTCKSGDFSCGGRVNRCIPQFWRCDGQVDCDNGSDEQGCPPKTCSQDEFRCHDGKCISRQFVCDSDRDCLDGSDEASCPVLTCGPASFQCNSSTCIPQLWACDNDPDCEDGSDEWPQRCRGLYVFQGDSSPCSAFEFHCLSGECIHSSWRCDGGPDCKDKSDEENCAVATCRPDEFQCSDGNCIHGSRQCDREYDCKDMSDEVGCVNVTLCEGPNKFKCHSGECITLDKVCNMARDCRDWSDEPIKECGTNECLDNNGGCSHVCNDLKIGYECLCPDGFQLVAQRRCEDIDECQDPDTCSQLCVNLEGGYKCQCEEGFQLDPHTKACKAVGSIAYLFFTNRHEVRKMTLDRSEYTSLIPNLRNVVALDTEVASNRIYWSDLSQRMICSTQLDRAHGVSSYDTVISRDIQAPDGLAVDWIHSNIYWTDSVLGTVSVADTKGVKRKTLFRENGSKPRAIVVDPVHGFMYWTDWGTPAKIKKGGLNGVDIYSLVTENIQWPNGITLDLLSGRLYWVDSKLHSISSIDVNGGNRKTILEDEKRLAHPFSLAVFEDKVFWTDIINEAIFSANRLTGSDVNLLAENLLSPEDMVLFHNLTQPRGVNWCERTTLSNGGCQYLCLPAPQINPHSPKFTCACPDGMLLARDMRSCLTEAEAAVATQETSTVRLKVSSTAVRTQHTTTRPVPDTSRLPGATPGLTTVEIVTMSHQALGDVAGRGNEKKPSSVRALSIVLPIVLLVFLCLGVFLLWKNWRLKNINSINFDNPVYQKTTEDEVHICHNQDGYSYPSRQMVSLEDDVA
inactive: [1] -0.135 | volasertib -0.176 | [2] -0.028 | epoxomicin 0.031 | [3] -0.007 | [4] 0.058 | [5] -0.059 | rosiglitazone 0.009 | [6] -0.004 | [7] 0.064

LIAS (UniProt O43766)
inactive: [1] 0.051 | volasertib 0.055 | [2] -0.021 | epoxomicin -0.011 | [3] 0.027 | [4] -0.044 | [5] -0.043 | rosiglitazone 0.003 | [6] -0.052 | [7] 0.057

MARCKSL1 (UniProt P49006)
inactive: [1] -0.055 | volasertib 0.038 | [2] 0.021 | epoxomicin -0.055 | [3] 0.02 | [4] -0.015 | [5] -0.044 | rosiglitazone 0.012 | [6] -0.08 | [7] 0.147

MAP2K2 (UniProt P36507)
inactive: [1] -0.12 | volasertib 0.084 | [2] 0.077 | epoxomicin 0.044 | [3] -0.02 | [4] -0.06 | [5] 0.022 | rosiglitazone 0.04 | [6] -0.056 | [7] -0.1

LSR (UniProt Q86X29)
active: [7] 0.214
inactive: [1] 0.109 | volasertib 0.068 | [2] -0.02 | epoxomicin -0.021 | [3] -0.013 | [4] 0.011 | [5] -0.033 | rosiglitazone 0.011 | [6] -0.001

LEMD3 (UniProt Q9Y2U8)
inactive: [1] -0.096 | [2] -0.063 | epoxomicin 0.095 | [3] -0.076 | [4] 0.003 | [5] 0.123 | rosiglitazone -0.03 | [6] -0.016 | [7] -0.081
active: volasertib -0.324

MAP3K20 (UniProt Q9NYL2)
inactive: [1] 0.038 | volasertib -0.026 | [2] 0.08 | epoxomicin 0.008 | [3] 0.011 | [4] -0.016 | [5] -0.02 | rosiglitazone 0.035 | [6] 0.126 | [7] -0.12

LMBRD1 (UniProt Q9NUN5)
Chain of UniProt Q9NUN5 (Q9NUN5 whole entry, looked up): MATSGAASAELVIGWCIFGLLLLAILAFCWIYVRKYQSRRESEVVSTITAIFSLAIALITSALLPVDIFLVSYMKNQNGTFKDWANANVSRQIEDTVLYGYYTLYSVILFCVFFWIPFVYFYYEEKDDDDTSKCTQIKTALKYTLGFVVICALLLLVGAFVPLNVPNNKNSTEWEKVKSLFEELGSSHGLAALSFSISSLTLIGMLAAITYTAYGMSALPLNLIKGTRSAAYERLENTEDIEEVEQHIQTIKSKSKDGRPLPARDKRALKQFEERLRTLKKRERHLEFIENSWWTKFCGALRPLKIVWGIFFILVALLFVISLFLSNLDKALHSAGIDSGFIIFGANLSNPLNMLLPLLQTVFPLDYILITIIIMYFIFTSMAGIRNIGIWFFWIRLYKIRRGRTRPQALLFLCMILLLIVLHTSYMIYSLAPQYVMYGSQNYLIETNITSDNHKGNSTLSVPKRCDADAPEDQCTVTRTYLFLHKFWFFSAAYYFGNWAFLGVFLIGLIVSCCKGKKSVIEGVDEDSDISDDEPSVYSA
inactive: [1] -0.073 | volasertib 0.032 | [2] 0.015 | epoxomicin 0.065 | [3] -0.01 | [4] -0.015 | [5] 0.015 | rosiglitazone -0.016 | [6] 0.133 | [7] -0.351

KPNB1 (UniProt Q14974)
inactive: [1] -0.105 | [2] 0.04 | epoxomicin 0.04 | [3] 0.009 | [4] 0.016 | [5] 0.048 | rosiglitazone 0.027 | [6] 0.102 | [7] -0.212
active: volasertib -0.432

KCT2 (UniProt Q8NC54)
inactive: [1] -0.312 | volasertib -0.076 | [2] -0.006 | epoxomicin -0.063 | [3] 0.089 | [4] -0.03 | [5] 0.064 | rosiglitazone 0.009 | [6] -0.051 | [7] -0.037

INPP1 (UniProt P49441)
inactive: [1] 0.011 | volasertib -0.042 | [2] 0.028 | epoxomicin 0.052 | [3] 0.005 | [4] -0.011 | [5] -0.047 | rosiglitazone 0.002 | [6] 0.014
active: [7] -0.296

KTN1 (UniProt Q86UP2)
Chain of UniProt Q86UP2 (Q86UP2 whole entry, looked up): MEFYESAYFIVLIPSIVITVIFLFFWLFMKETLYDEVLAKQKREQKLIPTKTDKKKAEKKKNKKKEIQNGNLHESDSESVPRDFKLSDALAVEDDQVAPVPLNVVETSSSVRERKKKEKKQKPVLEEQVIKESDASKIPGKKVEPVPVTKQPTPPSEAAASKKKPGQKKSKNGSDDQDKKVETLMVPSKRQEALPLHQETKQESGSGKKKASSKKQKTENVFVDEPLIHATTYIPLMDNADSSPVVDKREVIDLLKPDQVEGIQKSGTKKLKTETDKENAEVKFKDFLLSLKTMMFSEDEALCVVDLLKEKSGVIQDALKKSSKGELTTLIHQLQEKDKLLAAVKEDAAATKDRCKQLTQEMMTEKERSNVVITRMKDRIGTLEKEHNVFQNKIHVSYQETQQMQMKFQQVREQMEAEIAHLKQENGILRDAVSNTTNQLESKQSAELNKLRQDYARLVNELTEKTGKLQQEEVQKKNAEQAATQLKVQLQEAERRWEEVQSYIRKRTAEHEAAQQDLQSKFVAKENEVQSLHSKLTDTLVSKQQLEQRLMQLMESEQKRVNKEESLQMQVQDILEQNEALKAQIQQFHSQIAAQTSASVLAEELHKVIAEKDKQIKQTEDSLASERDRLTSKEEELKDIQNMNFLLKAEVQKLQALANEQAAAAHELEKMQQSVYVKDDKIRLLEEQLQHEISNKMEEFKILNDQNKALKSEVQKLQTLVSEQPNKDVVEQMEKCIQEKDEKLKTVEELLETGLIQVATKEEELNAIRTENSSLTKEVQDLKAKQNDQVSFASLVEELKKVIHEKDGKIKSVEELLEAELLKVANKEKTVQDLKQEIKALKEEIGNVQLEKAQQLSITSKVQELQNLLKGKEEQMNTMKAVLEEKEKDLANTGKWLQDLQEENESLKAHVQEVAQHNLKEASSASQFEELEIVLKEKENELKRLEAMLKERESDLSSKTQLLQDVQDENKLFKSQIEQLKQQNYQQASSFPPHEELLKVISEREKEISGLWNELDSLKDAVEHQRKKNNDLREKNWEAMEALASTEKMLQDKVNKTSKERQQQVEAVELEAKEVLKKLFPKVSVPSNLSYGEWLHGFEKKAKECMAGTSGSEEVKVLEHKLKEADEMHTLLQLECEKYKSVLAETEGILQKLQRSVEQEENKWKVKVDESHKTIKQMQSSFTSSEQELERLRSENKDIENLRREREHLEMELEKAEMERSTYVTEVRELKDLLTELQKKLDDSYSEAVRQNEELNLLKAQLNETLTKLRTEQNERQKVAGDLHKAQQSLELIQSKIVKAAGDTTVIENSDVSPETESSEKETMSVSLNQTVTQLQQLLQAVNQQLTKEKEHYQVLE
inactive: [1] 0.039 | volasertib -0.242 | [2] 0.028 | epoxomicin 0.037 | [3] 0.091 | [4] 0.084 | [5] 0.006 | rosiglitazone -0.009 | [6] 0.127 | [7] -0.006

LRPPRC (UniProt P42704)
inactive: [1] -0.413 | volasertib -0.801 | [2] 0.161 | epoxomicin 0.277 | [3] -0.243 | [4] 0.01 | [5] 0.334 | rosiglitazone 0.214 | [6] 0.177 | [7] -0.323

ILVBL (UniProt A1L0T0)
inactive: [1] 0.049 | volasertib 0.069 | [2] -0.034 | epoxomicin 0.069 | [3] 0.006 | [4] 0.042 | [5] 0.036 | rosiglitazone -0.044 | [6] -0.068 | [7] 0.019

LMNB1 (UniProt P20700)
active: volasertib -0.308
inactive: [1] -0.045 | [2] 0.023 | epoxomicin 0.037 | [3] -0.021 | [4] 0.115 | [5] 0.034 | rosiglitazone -0.049 | [6] -0.034 | [7] 0.026

LEO1 (UniProt Q8WVC0)
inactive: [1] -0.021 | [2] -0.013 | epoxomicin -0.001 | [3] -0.007 | [4] -0.051 | [5] 0.121 | rosiglitazone 0.006 | [6] -0.033 | [7] -0.048
active: volasertib -0.402

— the supplement of paper PMC10849652
